Data taken from PubChem BioAssay AID1159580 (chemical genetic matrix, 2015).
The whole screen tested about 5,500 compounds, of which about 2,000 (36%) were called active. Roughly 18% stayed inconclusive and do not appear here. Rule as the data show it: active = normalized growth mostly below about 0.91 (no sharp cut-off); inconclusive = no clear call, values can overlap the other calls; inactive = mostly above about 0.92. The list shows a part of the results.

Experiment: chemical genetic growth profiling, strain panel (AID 1159580);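 also: tested at 20 µM; growth read once vehicle control cultures reached saturation at 30 °C; 1 = growth at the plate median or of vehicle wells; lower values mean less growth of the strain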
Conditions: growth OD

Measured: normalized growth

CNC(C)C(O)c1ccccc1 (centres undefined)
inactive: S. cerevisiae deletion strains, locus YJR043C, strain POL32, hits give low values 0.999 | S. cerevisiae deletion strains, locus YJR066W, strain TOR1, hits give low values 0.987 | S. cerevisiae deletion strains, locus YKL009W, strain mrt4, hits give low values 1.01 | S. cerevisiae deletion strains, locus YKL068W, hits give low values 1.01 | S. cerevisiae deletion strains, locus YKL085W, strain MDH1 (second series), hits give low values 1 | S. cerevisiae deletion strains, locus YKL085W, strain MDH1, hits give low values 1 | S. cerevisiae deletion strains, locus YKL160W, strain elf1, hits give low values 1.02 | S. cerevisiae deletion strains, locus YKL190W, strain CNB1, hits give low values 1.01 | S. cerevisiae deletion strains, locus YKR001C, strain vps1, hits give low values 1.03 | S. cerevisiae deletion strains, locus YKR026C, strain gcn3, hits give low values 1.01 | S. cerevisiae deletion strains, locus YKR091W, strain srl3, hits give low values 1.01 | S. cerevisiae deletion strains, locus YLL001W, strain dnm1, hits give low values 1.03 | S. cerevisiae deletion strains, locus YLL026W, hits give low values 1.01 | S. cerevisiae deletion strains, locus YLL041C, strain sdh2, hits give low values 1.01 | S. cerevisiae deletion strains, locus YLR027C, strain aat2, hits give low values 1.02 | S. cerevisiae deletion strains, locus YLR039C, strain RIC1, hits give low values 0.995 | S. cerevisiae deletion strains, locus YLR058C, strain SHM2, hits give low values 1 | S. cerevisiae deletion strains, locus YLR102C, strain apc9, hits give low values 1.02 | S. cerevisiae deletion strains, locus YLR113W, strain HOG1, hits give low values 0.963 | S. cerevisiae deletion strains, locus YLR221C, strain rsa3, hits give low values 1.01 | S. cerevisiae deletion strains, locus YLR258W, strain gsy2, hits give low values 1.01 | S. cerevisiae deletion strains, locus YLR262C, strain YPT6 (second series), hits give low values 1.01 | S. cerevisiae deletion strains, locus YLR262C, strain YPT6, hits give low values 1.03 | S. cerevisiae deletion strains, locus YLR268W, strain sec22, hits give low values 1.02 | S. cerevisiae deletion strains, locus YLR320W, strain mms22, hits give low values 1.02 | S. cerevisiae deletion strains, locus YLR330W, strain CHS5, hits give low values 1 | S. cerevisiae deletion strains, locus YLR342W, strain FKS1 (second series), hits give low values 1 | S. cerevisiae deletion strains, locus YLR342W, strain FKS1, hits give low values 1.02 | S. cerevisiae deletion strains, locus YLR357W, strain rsc2, hits give low values 1.05 | S. cerevisiae deletion strains, locus YLR370C, strain arc18, hits give low values 1.01 | S. cerevisiae deletion strains, locus YLR371W, strain rom2, hits give low values 1.02 | S. cerevisiae deletion strains, locus YLR384C, strain iki3, hits give low values 1.02 | S. cerevisiae deletion strains, locus YLR418C, strain cdc73, hits give low values 1.04 | S. cerevisiae deletion strains, locus YML016C, strain PPZ1, hits give low values 1.01 | S. cerevisiae deletion strains, locus YML032C, strain rad52, hits give low values 1.03 | S. cerevisiae deletion strains, locus YML120C, strain ndi1, hits give low values 1.02 | S. cerevisiae deletion strains, locus YML124C, strain tub3, hits give low values 1.03 | S. cerevisiae deletion strains, locus YMR058W, strain fet3, hits give low values 1.02 | S. cerevisiae deletion strains, locus YMR078C, strain ctf18, hits give low values 1.03 | S. cerevisiae deletion strains, locus YMR125W, strain sto1, hits give low values 0.996 | S. cerevisiae deletion strains, locus YMR129W, hits give low values 1 | S. cerevisiae deletion strains, locus YMR205C, strain PFK2, hits give low values 1.01 | S. cerevisiae deletion strains, locus YMR223W, strain ubp8, hits give low values 1.02 | S. cerevisiae deletion strains, locus YMR231W, strain pep5, hits give low values 1.01 | S. cerevisiae deletion strains, locus YMR307W, strain GAS1, hits give low values 1.02 | S. cerevisiae deletion strains, locus YNL067W, strain RPL9B, hits give low values 1 | S. cerevisiae deletion strains, locus YNL071W, strain lat1, hits give low values 1.02 | S. cerevisiae deletion strains, locus YNL128W, strain TEP1, hits give low values 1.02 | S. cerevisiae deletion strains, locus YNL183C, strain NPR1, hits give low values 0.971 | S. cerevisiae deletion strains, locus YNL209W, strain ssb2, hits give low values 1.01 | S. cerevisiae deletion strains, locus YNL233W, strain BNI4, hits give low values 1 | S. cerevisiae deletion strains, locus YNL248C, strain rpa49, hits give low values 1.01 | S. cerevisiae deletion strains, locus YNL250W, strain rad50, hits give low values 1.02 | S. cerevisiae deletion strains, locus YNL271C, strain bni1, hits give low values 1.02 | S. cerevisiae deletion strains, locus YNL298W, strain CLA4, hits give low values 1.03 | S. cerevisiae deletion strains, locus YNL307C, strain MCK1, hits give low values 1.04 | S. cerevisiae deletion strains, locus YNL322C, strain KRE1 (second series), hits give low values 1.01 | S. cerevisiae deletion strains, locus YNR049C, strain mso1, hits give low values 1.01 | S. cerevisiae deletion strains, locus YNR052C, strain pop2, hits give low values 1.02 | S. cerevisiae deletion strains, locus YOL006C, strain TOP1, hits give low values 0.993 | S. cerevisiae deletion strains, locus YOL012C, strain htz1 1.14 | S. cerevisiae deletion strains, locus YOL147C, strain pex11, hits give low values 1.03 | S. cerevisiae deletion strains, locus YOR001W, strain rrp6, hits give low values 1.02 | S. cerevisiae deletion strains, locus YOR061W, strain CKA2, hits give low values 1.01 | S. cerevisiae deletion strains, locus YOR069W, strain VPS5, hits give low values 1 | S. cerevisiae deletion strains, locus YOR070C, strain gyp1, hits give low values 1.01 | S. cerevisiae deletion strains, locus YOR080W, strain dia2, hits give low values 1.01 | S. cerevisiae deletion strains, locus YOR083W, strain WHI5, hits give low values 1.02 | S. cerevisiae deletion strains, locus YOR106W, strain vam3, hits give low values 1.03 | S. cerevisiae deletion strains, locus YOR136W, strain idh2, hits give low values 1.02 | S. cerevisiae deletion strains, locus YOR144C, strain elg1, hits give low values 1.01 | S. cerevisiae deletion strains, locus YOR184W, strain ser1, hits give low values 1.03 | S. cerevisiae deletion strains, locus YOR231W, strain MKK1, hits give low values 0.995 | S. cerevisiae deletion strains, locus YOR265W, strain rbl2, hits give low values 1.01 | S. cerevisiae deletion strains, locus YOR270C, strain vph1, hits give low values 1.04 | S. cerevisiae deletion strains, locus YOR290C, strain snf2, hits give low values 1 | S. cerevisiae deletion strains, locus YOR316C, strain cot1, hits give low values 1.02 | S. cerevisiae deletion strains, locus YPL051W, strain arl3, hits give low values 1.02 | S. cerevisiae deletion strains, locus YPL055C, strain LGE1, hits give low values 1.01 | S. cerevisiae deletion strains, locus YPL078C, strain atp4, hits give low values 1.03 | S. cerevisiae deletion strains, locus YPL106C, strain sse1, hits give low values 1.01 | S. cerevisiae deletion strains, locus YPL240C, strain hsp82, hits give low values 1.01 | S. cerevisiae deletion strains, locus YPL256C, strain CLN2, hits give low values 1.03 | S. cerevisiae deletion strains, locus YPR119W, strain clb2, hits give low values 1.02 | S. cerevisiae deletion strains, locus YPR141C, strain kar3, hits give low values 1.02 | S. cerevisiae deletion strains, locus YPR163C, strain tif3, hits give low values 1.04 | S. cerevisiae deletion strains, locus YPR167C, strain met16, hits give low values 1.02 | S. cerevisiae deletion strains, strain wtn01, hits give low values 1.02 | S. cerevisiae strains, strain wild type, hits give low values 0.999
